SMILES strings stand for the structures. Records with an inconclusive call do not appear. A number with no mark means an inactive call. The source made the active and inactive calls. Calls follow the shape of the dose curve; as a rule, active = well fitted cell-killing curve with a large enough effect; inconclusive = small, poorly fitted or top-dose-only effect, or effect the other way; inactive = no such curve, though single readings can be large or run the other way.

Assay [1] is described as follows: Viability qHTS for spleen associated tyrosine kinase inhibitor (SYKi) naive MV4-11 cells (AID 1963823). Also: nearly all actives have a fitted effect of over 40% in size. To be noted: MV4-11 AML viability, CellTiter-Glo luminescence, 72 h; series mostly up to 45 µM. The method in brief: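 Compounds were dispensed acoustically onto plates, MV4-11 cells (SYKi-naive) added at 500 per well, and plates incubated 72 hr at 37 C. CellTiter-Glo was added and luminescence measured after 10 min.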

A short description of assay [2]: Viability qHTS for spleen associated tyrosine kinase inhibitor (SYKi) drug resistant MV4-11 cells (AID 1963824). Also: nearly all actives have a fitted effect of over 35% in size. As to conditions: SYKi-resistant MV4-11 viability, CellTiter-Glo, 72 h; series mostly up to 45 µM. The gist of the method: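 CellTiter-Glo luminescence, read 10 min after reagent addition, reports viability after a 72 hr compound exposure. Cells are an MV4-11 line made resistant to SYK inhibition, seeded at 500 per well onto compound-containing plates.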
(In qHTS, concentration-response curves come from the screen itself.)
Potency is read from the fitted curve at half-maximal effect.

Consider `C/C=C/C=C/C(O)=C1\C(O)=C(C)C(=O)[C@@]2(C)OC(=O)[C@@](C)(NC(=O)/C=C/C(=O)O)[C@@H]12`, for which the Potency entry in assay [1] and in assay [2] was “inactive” each time.
Consider `CN(C)c1ccc(Nc2c3ccc(NC(=O)CCN4CCCC4)cc3nc3cc(NC(=O)CCN4CCCC4)ccc23)cc1`, for which the Potency is 5.17 µM (active) in assay [1] and 4.11 µM (active) in assay [2].
With `COC(=O)CC1OC(C)C2=C(O)c3c(O)cccc3C(=O)C23OC13` (stereo not drawn), the Potency in assay [1] was 1.14 µM (active); in assay [2], 0.57 µM (active).
On the same counts, the results for `CC(=O)N1c2ccccc2C2(O)CC3C(=O)NC(CC(C)C)C(=O)N3C12` (stereo not drawn) are “inactive” and “inactive”.
The like results for `CCN(CC)CC1CCN(c2ncc3ncnc(Nc4ccc(F)c(Cl)c4)c3n2)CC1` were, in that order, 2.91 µM (active) and 2.91 µM (active).
Take `C=C1C(=O)OC2C=C(C)CC/C=C(\CO)CC(O)C12` (stereo not drawn): the Potency is 10.3 µM (active) in assay [1] and 11.6 µM (active) in assay [2].
On the same counts, the results for `COc1cccc(CN(C(=O)CC(C)(C)C)[C@H]2C[C@H](C(=O)N3CCNCC3)N(Cc3ccc4c(c3)OCO4)C2)c1` are 18.4 µM (active) and 16.4 µM (active).
On to `C=CC(C)(O)CC/C=C(\C)C(=O)O[C@@H]1[C@@H](O)[C@H](OC(C)(C=C)CC/C=C(\C)C(=O)O[C@@H]2O[C@H](CO)[C@@H](O)[C@H](O)[C@H]2O)O[C@H](CO)[C@H]1OC(=O)/C(C)=C/CCC(C)(O)C=C` (stereo partly drawn), for which the viability (% of control) in assay [1] was 87.6% [at 9.25 µM]. The viability, % of control in assay [2] is 77.6% [at 9.25 µM].
Take `COc1cc(/C=C/C(=O)OC2CC(C)=C(C(=O)O)/C2=C/CO[C@@H]2O[C@H](CO)[C@@H](O)[C@H](O)[C@H]2O)ccc1O` (stereo partly drawn): the Potency result in assay [1] and in assay [2] was “inactive” in each case.
